{
  "source": "PubChem BioAssay AID686979",
  "about": "(National Center for Advancing Translational Sciences (NCATS), 2013)",
  "note": "The whole screen tested about 420,000 compounds, of which about 50,000 (12%) were called active. About 26% were inconclusive and are not listed. For the sample, actives were picked, then their nearest neighbours and some compounds at random. Values without a mark were called inactive. Calls come from the whole dose curve; as a rule, active = well fitted inhibition curve with a large enough effect; inconclusive = small, poorly fitted or top-dose-only effect; inactive = flat fitted curve, though single readings scatter. % is set by controls: 0 for no effect and ±100 for the full control effect; potency is the fitted concentration of half-maximal effect.",
  "data": [
    {"test": "qHTS for Inhibitors of human tyrosyl-DNA phosphodiesterase 1 (TDP1): qHTS in cells in presence of CPT; note: nearly all actives have a fitted effect of over 55% in size", "settings": "chicken DT40 Tdp1-/-;hTDP1 cells + 20 nM CPT, ATP luminescence, 48 h; series mostly up to 46.2 µM; activity change, negative = growth inhibition: at the top concentration", "outline": "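Chicken DT40 Tdp1-/- cells stably complemented with human TDP1 were seeded at 400 cells/well in medium containing 20 nM camptothecin, exposed to pin-transferred compounds, and grown at 37 °C for at least 48 hr. Viability was read as ATP luminescence.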", "units": {"activity change, negative = growth inhibition": "%"}, "values": [
      {"smiles": "O=S(=O)(c1ccc(F)cc1)N1CCN=C1SCc1cccc(F)c1", "activity change, negative = growth inhibition": -27.5},
      {"smiles": "COCC1CCN(C(=O)C2CCC(=O)N(Cc3cccc(C(F)(F)F)c3)C2)CC1", "note": "(stereo not given)", "activity change, negative = growth inhibition": -9.13},
      {"smiles": "Cn1c(N)c(C(=O)COC(=O)C23CC4CC(CC(C4)C2)C3)c(=O)n(C)c1=O", "activity change, negative = growth inhibition": -23.7},
      {"smiles": "CNc1nc(=O)n(C2CCCO2)cc1C", "note": "(stereo not given)", "activity change, negative = growth inhibition": -11.7},
      {"smiles": "CCOC(=O)NC(=O)C(=CNc1cccc(OC)c1)C(=O)NC(=O)OCC", "activity change, negative = growth inhibition": 1.35},
      {"smiles": "CCC(=O)OCCNc1nc(-c2ccccc2)nc2ccccc12", "Potency": "inactive"},
      {"smiles": "N#CCSc1nc2ccc(N3CCOCC3)cc2c(=O)n1CCc1ccccc1", "Potency": "23.1 µM (active)"},
      {"smiles": "Cc1ccc(NS(=O)(=O)c2cccs2)cc1S(=O)(=O)N1CCCCCC1", "activity change, negative = growth inhibition": -19.3},
      {"smiles": "COCCCNc1nc2c(-c3cccc(C(F)(F)F)c3)nnn2c2ccccc12", "activity change, negative = growth inhibition": -12},
      {"smiles": "Cc1ccc(S(=O)(=O)NCC(=O)N(CC(=O)NC(C)(C)C)Cc2cccs2)cc1", "activity change, negative = growth inhibition": -4.73},
      {"smiles": "Cc1cc(-c2ccccc2)n2nc(-c3ccccc3)cc2n1", "activity change, negative = growth inhibition": -2.08},
      {"smiles": "C=CCOc1ccc(/C=C/C(=O)OCC(=O)NC2CCCCCC2)cc1", "activity change, negative = growth inhibition": -3.73},
      {"smiles": "Cc1ccc(CN(C(=O)c2ccccc2[N+](=O)[O-])c2ccccn2)cc1", "Potency": "11.6 µM (active)"},
      {"smiles": "CC1=C(c2ccc(C)c(C)c2)S(=O)(=O)NC1=NCc1ccccc1Cl", "activity change, negative = growth inhibition": -16},
      {"smiles": "O=C(NCCN1CCOCC1)c1cc(-c2cccs2)nc2ccccc12", "activity change, negative = growth inhibition": -6.74},
      {"smiles": "CCOC(=O)C1CCN(C(=O)c2cccc(S(=O)(=O)N(CC)c3ccccc3)c2)CC1", "Potency": "14.6 µM (active)"},
      {"smiles": "Cc1cccc(NC(=O)CSc2nc(-c3ccco3)cc(C(F)(F)F)n2)c1C", "Potency": "10.3 µM (active)"},
      {"smiles": "Cc1ccc(/C(N)=N/OC(=O)COc2ccc(Cl)c(C)c2)cc1", "activity change, negative = growth inhibition": -12.5},
      {"smiles": "COc1ccc(-c2n[nH]c(C)c2-c2ccc(OC)c(OC)c2)c(O)c1", "Potency": "20.6 µM (active)"},
      {"smiles": "CCN(C(=O)CSc1nnc(-c2ccncc2)o1)c1ccccc1", "activity change, negative = growth inhibition": -8.99},
      {"smiles": "CN(C(=O)CN1C(=O)/C(=C/c2ccc(Cl)cc2)SC1=S)C1CCS(=O)(=O)C1", "note": "(stereo not given)", "Potency": "18.4 µM (active)"},
      {"smiles": "O=C(NCCc1cccc(F)c1)C1CCCN(c2nc3ccccc3s2)C1", "note": "(stereo not given)", "Potency": "18.4 µM (active)"},
      {"smiles": "COC1=CCC2([N+](=O)[O-])CN(CC(=O)O)CC1([N+](=O)[O-])C2", "note": "(stereo not given)", "activity change, negative = growth inhibition": -15.2},
      {"smiles": "O=C(OCCOCn1cc(Br)c(=O)[nH]c1=O)c1ccccc1", "activity change, negative = growth inhibition": -4.36},
      {"smiles": "COc1cc(OC)cc(C(=O)NCC(=O)OCC(=O)NC(C)CCc2ccccc2)c1", "note": "(stereo not given)", "activity change, negative = growth inhibition": -22},
      {"smiles": "O=C(c1cccnc1)N1CCN(S(=O)(=O)c2cccs2)CC1", "activity change, negative = growth inhibition": -5.05},
      {"smiles": "O=C(CSc1ccc(-c2ccc(Br)cc2)nn1)NCC1CCCO1", "note": "(stereo not given)", "activity change, negative = growth inhibition": -19.8},
      {"smiles": "COc1ccc(OCCCn2c(C)nc3cc(C)c(C)cc32)cc1", "Potency": "11.6 µM (active)"},
      {"smiles": "Cc1cccc(N=C2NN=C(c3c[nH]c4ccccc34)CS2)c1", "activity change, negative = growth inhibition": -9.71},
      {"smiles": "CCn1c(NCCc2ccc(OC)c(OC)c2)nc2c1c(=O)n(C)c(=O)n2C", "Potency": "9.2 µM (active)"},
      {"smiles": "Cc1ccc(C)c(N2CCN(C(=O)Cn3ncn4cccc4c3=O)CC2)c1", "activity change, negative = growth inhibition": -24.7},
      {"smiles": "Cc1ccc(C(=O)NNC2=Nc3cc([N+](=O)[O-])ccc3OC2)cc1", "activity change, negative = growth inhibition": -2.68},
      {"smiles": "COc1cccc(OC)c1CN(C)C(=O)c1cnccc1C(F)(F)F", "activity change, negative = growth inhibition": 6.45},
      {"smiles": "Cc1ccc(S(=O)(=O)N2CCCC(C(=O)N3CCN(C)CC3)C2)cc1", "note": "(stereo not given)", "activity change, negative = growth inhibition": -6.45},
      {"smiles": "Cc1cc(-c2n[nH]c(=S)n2-c2ccc(C)c(C)c2)no1", "activity change, negative = growth inhibition": -11.6},
      {"smiles": "O=C(CO/N=C/c1ccccc1OC(F)F)NC1CCCC1", "activity change, negative = growth inhibition": 3.7},
      {"smiles": "COc1ccc(NC(=O)CSc2nc(SC)ns2)c(OC)c1", "activity change, negative = growth inhibition": -12.7},
      {"smiles": "CC(C)(C)C(=O)NC(NC(=S)Nc1ccc(S(N)(=O)=O)cc1)C(Cl)(Cl)Cl", "note": "(stereo not given)", "activity change, negative = growth inhibition": -7.12},
      {"smiles": "COc1ccc(-n2c(=O)c(C)nc3cnc(N4CCOCC4)nc32)cc1", "activity change, negative = growth inhibition": 1.15},
      {"smiles": "CC(C)(C)NC(=O)NC(=O)CN1CCC(Cc2ccccc2)CC1", "activity change, negative = growth inhibition": -23.6},
      {"smiles": "Cc1cc(C)nc(N/N=C/c2ccncc2)n1", "activity change, negative = growth inhibition": 10.1},
      {"smiles": "COc1ccc(NC(=O)CSc2nccn2Cc2ccc3c(c2)OCO3)cc1", "activity change, negative = growth inhibition": -24},
      {"smiles": "CC1Cc2ccccc2N1CC(=O)Nc1ccc2c(c1)OC(F)(F)O2", "note": "(stereo not given)", "activity change, negative = growth inhibition": -15.8},
      {"smiles": "O=S1(=O)CC(N2CCN(Cc3ccccc3F)CC2)CN1Cc1cn(Cc2ccccc2)nn1", "note": "(stereo not given)", "activity change, negative = growth inhibition": -28.2},
      {"smiles": "CC(C)=CCCC1(C)C=Cc2c(ccc3c2[nH]c2cc(O)c(C)cc23)O1", "note": "(stereo not given)", "Potency": "16.4 µM (active)"},
      {"smiles": "CCc1cccc(C)c1NC(=O)COC(=O)CC1CCCC1", "activity change, negative = growth inhibition": 1.82},
      {"smiles": "CCNC(=S)Nc1cccc(Cl)c1C", "activity change, negative = growth inhibition": -13.1},
      {"smiles": "O=c1[nH]c(=O)n(Cc2ccco2)c2c1C(C(F)(F)F)(C(F)(F)F)N=C(c1ccco1)N2", "activity change, negative = growth inhibition": -13.4},
      {"smiles": "Cc1ccc(NC(=S)N2CCCC(c3ccccc3)=N2)cc1", "activity change, negative = growth inhibition": -0.285},
      {"smiles": "O=C(c1cc(COc2ccc(F)cc2F)on1)N1CCOCC1", "activity change, negative = growth inhibition": 8.14}
    ]}
  ]
}
